Compound activity from PubChem BioAssay.
dFosB activator: activators of mouse delta FosB homodimer | purified delta FosB, TAMRA-CDK5 oligo fluorescence polarization; percent of positive-control signal above neutral wells | activation, % at 25 µM | 340,000 tested, 0.99% active;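 active means mean activation above about 17%, with every replicate also reaching it, limit read from the data, passing the limit was not always enough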
NALP1 inh: inhibitors of NALP1 inflammasome in yeast; S. cerevisiae NALP1/ASC/caspase-1 growth, X-gal OD620, 72 h; inhibition, % at 10 µM; 280,000 tested, 0.61% active; in the data active means inhibition mostly above about 24%, no sharp cut-off; inactive means mostly below about 32%
EBNA-1 inhibitor: blocks EBNA-1 binding to DNA; 300,000 tested, 0.34% active; inhibition, % at 14.8 µM; EBNA-1 DNA binding, fluorescence polarization; in the data active means inhibition above about 28%
NLRP3 yeast inh: inhibitors of NALP3 inflammasome in yeast. Yeast reconstituted NLRP3/ASC/caspase-1, beta-gal luminescence, 24 h. inhibition, % at 10 µM. 330,000 tested, 0.39% active;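 active means inhibition of 50% or more; inactive means inhibition below 50%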;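 further: plate controls were induced DMSO wells for no effect and uninduced yeast grown without galactose for full effect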
PolyA inhibitor: yeast polyadenylation inhibition; S. cerevisiae SKY197-pL101 polyadenylation reporter, beta-gal luminescence; efflux-impaired pdr1/pdr3 knockout yeast; score 100 = 6 SD above DMSO; activity score, % at 12 µM; 300,000 tested, 0.02% active; AID 1875;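 active means lowest replicate activity score at least 50, where 100 means six control SD above control mean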;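 further: yeast exposed to compound for 9 h at 30 °C; higher score means more reporter readthrough which indicates perturbed polyadenylation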
ZTA DNA inh: counter-screen for EBNA-1 inhibitors: inhibitors of Epstein-Barr virus ZTA. inhibition, % at 11 µM. AID 2234. P03206. ZTA-DNA binding, fluorescence polarization. 320,000 tested, 0.15% active; in the data active means inhibition above about 33%
Target sequence (P03206 whole entry, looked up): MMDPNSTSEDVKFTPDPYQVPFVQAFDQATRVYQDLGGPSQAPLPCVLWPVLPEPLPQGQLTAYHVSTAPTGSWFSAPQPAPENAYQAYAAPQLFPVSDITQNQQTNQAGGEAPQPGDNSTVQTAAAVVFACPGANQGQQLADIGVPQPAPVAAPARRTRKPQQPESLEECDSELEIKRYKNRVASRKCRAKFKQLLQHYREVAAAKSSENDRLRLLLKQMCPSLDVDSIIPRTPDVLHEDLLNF
NALP3 yeast conf: NALP3 inhibition confirmation in yeast. inhibition, % at 10 µM. shares compounds with NLRP3 yeast inh. 1,300 tested, 81% active. yeast expressing human NALP3, luminescence; in the data active means inhibition above about 48%
Casp1 ASC ctr: counter-screen for NALP3 inhibitors: yeast caspase-1-ASC | shares compounds with NLRP3 yeast inh | yeast expressing Caspase-1-ASC, luminescence counter screen | inhibition, % at 10 µM | 1,000 tested, 66% active | AID 488784
NALP3 retest: confirmation retest of NALP3 inhibitors in yeast. shares compounds with NLRP3 yeast inh. yeast expressing human NALP3, luminescence read-out. inhibition, % at 10 µM. 1,000 tested, 53% active. AID 488794
An asterisk follows results filed as active; ? = inconclusive; . = not tested or not shown. Compounds with a hit are over-represented: about 2.2% of the library has one in this group of screens. Unless noted, no stated cut-off is given here; in the data, active means inhibition above about 50%; inactive means the rest.

SMILES	dFosB activator	NALP1 inh	EBNA-1 inhibitor	NLRP3 yeast inh	PolyA inhibitor	ZTA DNA inh	NALP3 yeast conf	Casp1 ASC ctr	NALP3 retest
COc1cccc(CN(C)C(=O)c2csc3c2CCCC3)c1OC	0	14	-3	51*	-17	-18	40	50*	40
S=C(NCCSCc1ccc(Cl)c(Cl)c1)Nc1ccccc1	-9	.	-6	62*	-15	7	71*	58*	39
Cc1ccccc1C(=O)N1CCC(C(=O)OCc2ccccn2)CC1	1	.	.	-5	.	.	.	.	.
CCCCNC(=O)Oc1c(Br)cc2sc(=O)oc2c1Br	.	.	-2	72*	.	26	62*	.	.
COC(=O)C1C(C(=O)OC)C1(c1ccccc1)c1ccccc1 (configuration not stated)	15	0	-5	-138	11	-6	-38	.	.
O=C(Nc1ccn(CCCNCCCN2CCCC2=O)c(=O)n1)OCc1ccccc1	-6	.	.	.	.	.	.	.	.
Cc1ccc(S(=O)(=O)N(CC(=O)Nc2ccc(Cl)cc2)C(=O)N2CCN(C)CC2)cc1	-23	.	.	7	-10	.	.	.	.
COc1ccc(/C=N\NC(=O)c2ccc(Cn3cc(Br)c([N+](=O)[O-])n3)o2)c(OC)c1C	?	1	18	12	13	2	.	.	.
CCOc1cccc(C2/C(=C(/O)c3ccc4c(c3)CC(C)O4)C(=O)C(=O)N2CCCn2ccnc2)c1 (configuration not stated)	-7	-8	-2	6	3	12	.	.	.
Cc1ccc(N/N=C(\C#N)C(N)=S)cc1C	2	11	-4	67*	5	-2	56*	42	41
Cc1ccc(S(=O)(=O)c2nc(Cc3ccccc3)oc2N2CCOCC2)cc1	-6	.	.	-2	.	-1	.	.	.
O=C(Nc1ccc(Cl)cc1)c1cccs1	-8	.	10	60*	-1	8	77*	55*	65*
COc1ccc(CCNCc2cc(C)n(-c3ccc(OC)cc3)c2C)cc1	-2	32	-27	30	0	-8	.	.	.
CCCNC(=O)c1cc2cc([N+](=O)[O-])ccc2s1	-5	14	-10	52*	16	-13	41	44	38
COc1cc(NC(=O)CN2C(=O)CSc3ccc(S(=O)(=O)N4CCCC4)cc32)cc(OC)c1	-7	19	10	-8	-9	-1	.	.	.
COc1ccc(C)cc1-n1nnnc1SCC1CCCCO1 (configuration not stated)	-4	-1	-1	53*	-13	-12	34	.	.
O=C(/C=C/c1ccnc2ccccc12)c1cccs1	-9	3	9	53*	-32	-4	73*	.	.
CCCCC1CCC(C(=O)OC(C)C(=O)Nc2ccc(NC(C)=O)cc2)CC1 (configuration not stated)	-9	3	-1	8	7	4	.	.	.
Cc1ccccc1Nc1nnc(SCC(=O)c2c(N)n(C3CC3)c(=O)[nH]c2=O)s1	-4	.	.	22	.	.	.	.	.
Cn1c(-c2ccccc2)cc2c3no[n+]([O-])c3ccc21	2	20	-1	53*	2	-12	61*	63*	59*
CC(C)(C)NC(=O)N1CCN(S(=O)(=O)c2ccc3c(c2)CCC3)CC1	-5	.	.	17	.	9	.	.	.
COc1cc(C(=O)Oc2cccc(/C=N/NC(=O)c3cc(C)[nH]n3)c2)cc(OC)c1OC	-32	-1	-5	0	-8	-29	.	.	.
Cc1ccc(-n2nnnc2SCC(=O)NC(=O)Nc2ccc3c(c2)OCCO3)cc1	?	-20	7	12	-2	6	.	.	.
O=C(CCN1C(=O)/C(=C/c2ccccc2Cl)SC1=S)NN1CCOCC1	-3	20	2	11	-22	6	.	.	.
CC1CCc2nc3sc4c(c3c(N)c2C1)CCCC4 (configuration not stated)	5	74*	-5	59*	-8	-6	-22	.	.
CNC(=O)c1nnsc1S(=O)(=O)c1ccc(Cl)cc1	-1	90*	.	59*	-23	.	67*	65*	47
